Results: the supplement of paper PMC11732987, “Enantioselective OTUD7B fragment discovery through chemoproteomics screening and high-throughput optimisation” (Communications Chemistry, 2025)

Columns and labels:
Assay in all cases: log2 ratio of Biotin-Ahx-Ub-VS probe labelling (fragment/DMSO); higher = less target engagement (more negative = stronger competition), active = hit call of the paper (q ≤ 0.05, log2 ratio ≤ -1)
Details in all cases: compound concentration: 200 uM; treatment time: 3 h
USP34 = USP34 (UniProt Q70CQ2)
USP34, sequence (Q70CQ2 whole entry, the tested form may be a part): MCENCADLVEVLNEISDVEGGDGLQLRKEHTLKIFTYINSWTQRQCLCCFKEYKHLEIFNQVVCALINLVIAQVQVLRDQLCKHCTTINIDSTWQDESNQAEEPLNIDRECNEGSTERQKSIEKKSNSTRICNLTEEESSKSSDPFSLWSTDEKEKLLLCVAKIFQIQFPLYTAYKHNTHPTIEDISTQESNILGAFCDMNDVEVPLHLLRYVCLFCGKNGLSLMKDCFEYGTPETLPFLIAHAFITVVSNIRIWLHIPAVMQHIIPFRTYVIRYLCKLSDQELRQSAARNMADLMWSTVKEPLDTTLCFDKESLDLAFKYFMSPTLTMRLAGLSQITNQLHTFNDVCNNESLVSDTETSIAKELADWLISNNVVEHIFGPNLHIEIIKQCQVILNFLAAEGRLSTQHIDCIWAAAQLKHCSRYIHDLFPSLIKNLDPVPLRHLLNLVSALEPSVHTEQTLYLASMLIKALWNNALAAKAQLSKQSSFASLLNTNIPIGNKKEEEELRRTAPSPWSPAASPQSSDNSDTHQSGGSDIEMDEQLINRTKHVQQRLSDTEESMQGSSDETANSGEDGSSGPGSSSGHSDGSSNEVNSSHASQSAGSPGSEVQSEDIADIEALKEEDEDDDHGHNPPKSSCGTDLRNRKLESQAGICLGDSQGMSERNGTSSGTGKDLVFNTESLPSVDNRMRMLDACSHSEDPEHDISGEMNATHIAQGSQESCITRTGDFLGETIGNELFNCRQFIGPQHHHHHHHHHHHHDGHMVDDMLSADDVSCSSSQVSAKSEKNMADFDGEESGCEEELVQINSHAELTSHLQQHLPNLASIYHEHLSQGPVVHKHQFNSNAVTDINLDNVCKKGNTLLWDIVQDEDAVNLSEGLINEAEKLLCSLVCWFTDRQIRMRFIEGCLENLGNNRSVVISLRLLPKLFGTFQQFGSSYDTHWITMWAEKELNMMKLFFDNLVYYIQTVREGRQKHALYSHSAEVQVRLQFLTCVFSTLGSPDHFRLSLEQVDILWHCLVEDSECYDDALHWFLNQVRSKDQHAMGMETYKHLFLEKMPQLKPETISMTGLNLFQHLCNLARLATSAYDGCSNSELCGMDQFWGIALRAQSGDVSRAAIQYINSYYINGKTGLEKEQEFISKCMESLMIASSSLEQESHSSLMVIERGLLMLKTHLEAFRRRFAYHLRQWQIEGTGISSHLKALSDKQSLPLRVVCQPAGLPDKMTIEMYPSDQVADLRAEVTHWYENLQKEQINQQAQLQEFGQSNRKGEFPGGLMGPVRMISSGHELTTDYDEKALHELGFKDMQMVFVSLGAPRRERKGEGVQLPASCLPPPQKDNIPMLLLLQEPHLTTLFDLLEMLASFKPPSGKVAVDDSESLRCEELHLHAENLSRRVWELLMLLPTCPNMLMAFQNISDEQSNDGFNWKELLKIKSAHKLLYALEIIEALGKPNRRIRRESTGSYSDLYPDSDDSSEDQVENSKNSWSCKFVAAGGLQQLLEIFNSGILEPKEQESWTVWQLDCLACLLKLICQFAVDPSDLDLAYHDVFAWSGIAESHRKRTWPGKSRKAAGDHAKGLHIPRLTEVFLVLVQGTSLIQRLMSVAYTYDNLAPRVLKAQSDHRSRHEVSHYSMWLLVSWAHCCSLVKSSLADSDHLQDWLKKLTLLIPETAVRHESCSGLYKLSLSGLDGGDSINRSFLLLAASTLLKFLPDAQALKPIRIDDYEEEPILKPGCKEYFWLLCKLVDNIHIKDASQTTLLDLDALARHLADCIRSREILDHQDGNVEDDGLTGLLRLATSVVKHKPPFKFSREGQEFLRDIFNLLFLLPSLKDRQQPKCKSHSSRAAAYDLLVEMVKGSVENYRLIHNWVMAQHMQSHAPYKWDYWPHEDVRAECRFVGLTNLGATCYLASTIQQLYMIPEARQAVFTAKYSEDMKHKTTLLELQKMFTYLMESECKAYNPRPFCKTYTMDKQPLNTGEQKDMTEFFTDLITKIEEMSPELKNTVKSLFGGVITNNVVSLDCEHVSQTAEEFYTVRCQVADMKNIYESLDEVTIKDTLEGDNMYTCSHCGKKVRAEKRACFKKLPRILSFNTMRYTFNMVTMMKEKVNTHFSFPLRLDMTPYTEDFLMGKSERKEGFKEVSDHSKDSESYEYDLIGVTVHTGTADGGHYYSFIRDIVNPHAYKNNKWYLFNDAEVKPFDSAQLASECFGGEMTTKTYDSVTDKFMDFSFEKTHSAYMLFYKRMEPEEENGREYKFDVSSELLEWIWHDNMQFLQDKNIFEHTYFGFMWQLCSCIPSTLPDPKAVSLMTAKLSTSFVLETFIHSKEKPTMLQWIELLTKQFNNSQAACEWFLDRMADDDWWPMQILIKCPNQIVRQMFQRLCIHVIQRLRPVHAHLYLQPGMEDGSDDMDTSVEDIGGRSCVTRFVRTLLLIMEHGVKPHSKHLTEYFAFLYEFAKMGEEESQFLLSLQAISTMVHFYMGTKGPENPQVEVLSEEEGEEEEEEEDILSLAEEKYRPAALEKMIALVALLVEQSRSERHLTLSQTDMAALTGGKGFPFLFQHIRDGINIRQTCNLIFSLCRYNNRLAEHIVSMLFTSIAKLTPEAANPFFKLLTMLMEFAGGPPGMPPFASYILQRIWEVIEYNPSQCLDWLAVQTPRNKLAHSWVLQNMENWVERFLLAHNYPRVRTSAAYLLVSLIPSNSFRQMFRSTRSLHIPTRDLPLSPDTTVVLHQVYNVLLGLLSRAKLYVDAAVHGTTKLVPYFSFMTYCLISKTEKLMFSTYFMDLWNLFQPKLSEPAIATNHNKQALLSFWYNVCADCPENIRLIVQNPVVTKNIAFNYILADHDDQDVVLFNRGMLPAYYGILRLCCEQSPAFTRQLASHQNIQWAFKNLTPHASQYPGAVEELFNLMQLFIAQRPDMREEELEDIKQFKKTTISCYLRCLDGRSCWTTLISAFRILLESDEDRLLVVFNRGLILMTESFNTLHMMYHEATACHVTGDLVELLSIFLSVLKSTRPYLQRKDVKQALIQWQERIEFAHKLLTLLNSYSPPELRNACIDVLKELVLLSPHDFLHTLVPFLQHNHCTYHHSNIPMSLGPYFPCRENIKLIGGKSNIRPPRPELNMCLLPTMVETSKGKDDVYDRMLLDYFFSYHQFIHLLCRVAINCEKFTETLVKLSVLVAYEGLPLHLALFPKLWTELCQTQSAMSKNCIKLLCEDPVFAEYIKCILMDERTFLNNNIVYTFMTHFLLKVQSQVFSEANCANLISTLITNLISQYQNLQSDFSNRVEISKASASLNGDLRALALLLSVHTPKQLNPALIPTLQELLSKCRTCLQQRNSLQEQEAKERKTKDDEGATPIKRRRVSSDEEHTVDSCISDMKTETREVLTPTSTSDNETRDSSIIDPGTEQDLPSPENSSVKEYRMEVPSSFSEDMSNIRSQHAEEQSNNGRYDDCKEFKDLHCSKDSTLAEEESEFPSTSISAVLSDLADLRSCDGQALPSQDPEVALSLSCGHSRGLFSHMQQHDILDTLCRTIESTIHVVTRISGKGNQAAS
In short: (§1)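 Using Biotin-Ahx-Ub-VS at 0.5 µM final for 1 h, DUBs were labelled in HEK293T lysate (495 µg per sample) that had first been treated in triplicate with fragment at 200 µM or vehicle for 3 h. NeutrAvidin enrichment, LysC and trypsin digestion and diaPASEF LC-MS/MS followed. Spectronaut label-free quantities were global-median-normalised. Values are average log2 fragment/vehicle ratios by unpaired t-test, using proteins with ≥2 unique peptides.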

USP36 = biological target: T1, USP36 (UniProt Q9P275)
T1 sequence (whole entry): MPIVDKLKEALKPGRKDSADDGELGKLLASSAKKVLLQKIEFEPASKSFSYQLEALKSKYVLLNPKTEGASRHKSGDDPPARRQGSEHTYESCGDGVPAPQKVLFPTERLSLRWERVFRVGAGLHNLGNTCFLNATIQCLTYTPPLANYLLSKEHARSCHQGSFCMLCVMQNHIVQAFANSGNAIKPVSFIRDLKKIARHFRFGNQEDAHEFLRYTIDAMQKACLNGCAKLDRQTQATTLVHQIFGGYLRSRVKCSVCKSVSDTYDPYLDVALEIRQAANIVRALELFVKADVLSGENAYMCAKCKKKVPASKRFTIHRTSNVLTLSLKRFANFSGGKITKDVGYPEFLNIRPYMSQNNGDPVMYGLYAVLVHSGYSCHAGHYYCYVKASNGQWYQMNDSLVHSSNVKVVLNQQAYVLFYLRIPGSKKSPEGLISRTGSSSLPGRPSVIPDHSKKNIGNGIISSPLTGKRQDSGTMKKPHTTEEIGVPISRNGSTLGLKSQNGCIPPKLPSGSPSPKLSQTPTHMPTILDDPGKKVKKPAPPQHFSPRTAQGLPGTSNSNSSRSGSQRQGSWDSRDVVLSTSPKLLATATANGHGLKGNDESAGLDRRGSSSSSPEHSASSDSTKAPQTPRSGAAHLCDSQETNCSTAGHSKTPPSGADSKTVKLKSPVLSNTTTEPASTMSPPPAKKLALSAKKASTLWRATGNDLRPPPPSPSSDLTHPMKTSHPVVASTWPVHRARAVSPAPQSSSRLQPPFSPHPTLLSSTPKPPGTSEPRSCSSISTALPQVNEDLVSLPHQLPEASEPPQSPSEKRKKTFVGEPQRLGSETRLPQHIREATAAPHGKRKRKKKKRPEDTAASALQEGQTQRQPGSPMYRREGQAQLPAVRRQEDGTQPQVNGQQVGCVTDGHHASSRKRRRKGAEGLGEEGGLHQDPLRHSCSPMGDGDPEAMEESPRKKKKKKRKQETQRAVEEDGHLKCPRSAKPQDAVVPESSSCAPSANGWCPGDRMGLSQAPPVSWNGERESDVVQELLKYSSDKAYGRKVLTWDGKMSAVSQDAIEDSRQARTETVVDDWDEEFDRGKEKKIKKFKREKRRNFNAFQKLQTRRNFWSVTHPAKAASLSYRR
In short: as §1

USP38 = biological target: T2, USP38 (UniProt Q8NB14)
T2 sequence (whole entry): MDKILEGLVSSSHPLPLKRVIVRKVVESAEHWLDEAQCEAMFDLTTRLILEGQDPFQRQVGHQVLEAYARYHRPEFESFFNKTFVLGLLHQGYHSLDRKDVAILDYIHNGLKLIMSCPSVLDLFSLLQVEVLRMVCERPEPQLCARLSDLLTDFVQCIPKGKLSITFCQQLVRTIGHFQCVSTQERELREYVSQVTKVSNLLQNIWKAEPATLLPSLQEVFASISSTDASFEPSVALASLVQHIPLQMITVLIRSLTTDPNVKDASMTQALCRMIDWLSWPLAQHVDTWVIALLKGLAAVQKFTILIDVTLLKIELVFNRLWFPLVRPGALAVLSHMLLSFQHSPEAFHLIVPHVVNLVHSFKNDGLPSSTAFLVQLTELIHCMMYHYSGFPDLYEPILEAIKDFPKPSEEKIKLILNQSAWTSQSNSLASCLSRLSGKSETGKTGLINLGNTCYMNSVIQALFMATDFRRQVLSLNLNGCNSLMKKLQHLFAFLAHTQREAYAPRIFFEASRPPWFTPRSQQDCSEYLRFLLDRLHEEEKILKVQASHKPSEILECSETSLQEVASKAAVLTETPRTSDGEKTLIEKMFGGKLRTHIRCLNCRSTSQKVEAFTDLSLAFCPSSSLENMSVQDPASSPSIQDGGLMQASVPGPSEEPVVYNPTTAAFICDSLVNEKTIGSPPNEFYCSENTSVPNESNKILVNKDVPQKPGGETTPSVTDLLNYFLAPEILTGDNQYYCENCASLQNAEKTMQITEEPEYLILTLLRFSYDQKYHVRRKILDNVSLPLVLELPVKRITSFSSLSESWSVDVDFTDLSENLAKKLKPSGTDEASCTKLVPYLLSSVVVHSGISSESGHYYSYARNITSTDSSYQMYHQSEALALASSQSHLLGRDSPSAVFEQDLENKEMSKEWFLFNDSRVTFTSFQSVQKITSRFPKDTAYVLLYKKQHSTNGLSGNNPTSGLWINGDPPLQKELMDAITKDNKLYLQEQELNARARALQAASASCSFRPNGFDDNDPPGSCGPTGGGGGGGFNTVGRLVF
In short: as §1

USP39 = biological target: T3, USP39 (UniProt Q53GS9)
T3 sequence (whole entry): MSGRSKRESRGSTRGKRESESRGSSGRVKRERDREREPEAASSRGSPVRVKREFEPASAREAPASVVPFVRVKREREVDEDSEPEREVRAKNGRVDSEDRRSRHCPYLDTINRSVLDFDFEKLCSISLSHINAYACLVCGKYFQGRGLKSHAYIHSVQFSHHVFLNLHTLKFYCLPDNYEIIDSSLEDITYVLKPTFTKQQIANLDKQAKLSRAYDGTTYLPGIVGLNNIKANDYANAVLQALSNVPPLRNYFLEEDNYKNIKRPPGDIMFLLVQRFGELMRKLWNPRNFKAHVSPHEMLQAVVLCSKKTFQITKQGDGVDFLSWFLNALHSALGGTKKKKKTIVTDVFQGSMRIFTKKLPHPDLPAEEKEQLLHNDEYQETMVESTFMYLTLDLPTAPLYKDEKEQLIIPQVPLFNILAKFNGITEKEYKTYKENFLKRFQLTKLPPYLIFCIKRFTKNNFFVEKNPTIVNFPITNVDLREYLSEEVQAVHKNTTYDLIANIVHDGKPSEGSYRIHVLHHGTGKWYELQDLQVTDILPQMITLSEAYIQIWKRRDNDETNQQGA
In short: as §1

USP4 = biological target: T4, USP4 (UniProt Q13107)
T4 sequence (whole entry): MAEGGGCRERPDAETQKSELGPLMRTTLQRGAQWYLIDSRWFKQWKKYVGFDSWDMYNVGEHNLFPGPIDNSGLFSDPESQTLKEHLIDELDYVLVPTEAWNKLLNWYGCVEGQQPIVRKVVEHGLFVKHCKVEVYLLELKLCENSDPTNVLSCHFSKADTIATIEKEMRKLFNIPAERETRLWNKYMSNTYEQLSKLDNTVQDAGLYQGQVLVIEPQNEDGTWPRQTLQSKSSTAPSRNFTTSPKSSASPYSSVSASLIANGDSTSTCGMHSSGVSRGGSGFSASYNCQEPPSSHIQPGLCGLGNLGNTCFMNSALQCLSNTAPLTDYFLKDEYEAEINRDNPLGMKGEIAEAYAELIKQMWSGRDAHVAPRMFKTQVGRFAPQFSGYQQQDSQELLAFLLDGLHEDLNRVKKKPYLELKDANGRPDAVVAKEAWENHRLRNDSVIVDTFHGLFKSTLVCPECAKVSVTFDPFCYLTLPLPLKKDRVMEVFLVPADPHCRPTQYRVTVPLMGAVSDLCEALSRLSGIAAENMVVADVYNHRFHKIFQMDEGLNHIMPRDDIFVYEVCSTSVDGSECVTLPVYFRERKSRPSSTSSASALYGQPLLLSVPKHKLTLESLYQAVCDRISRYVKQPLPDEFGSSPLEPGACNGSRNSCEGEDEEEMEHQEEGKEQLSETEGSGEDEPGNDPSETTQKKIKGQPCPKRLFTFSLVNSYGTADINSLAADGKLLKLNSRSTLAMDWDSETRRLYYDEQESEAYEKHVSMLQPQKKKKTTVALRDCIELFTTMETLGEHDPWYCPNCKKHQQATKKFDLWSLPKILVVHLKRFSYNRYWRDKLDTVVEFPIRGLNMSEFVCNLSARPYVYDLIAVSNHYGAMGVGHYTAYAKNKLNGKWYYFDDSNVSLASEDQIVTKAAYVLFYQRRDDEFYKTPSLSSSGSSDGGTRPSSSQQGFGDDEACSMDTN
In short: as §1

Measured: log2 ratio of Biotin-Ahx-Ub-VS probe labelling

Cl.O=C(CCl)N[C@H]1C[C@@H](n2cccn2)C1
inactive: USP34 -0.109 | USP36 0.0625 | USP38 0.192 | USP39 0.31 | USP4 -0.0753
